Our source for the cellular ATP content (survival) values is PubChem BioAssay AID1222 (Sanford-Burnham Center for Chemical Genomics, 2008).

Fewer than 10 of roughly 190,000 compounds were called active. A selection follows. Potency and affinity values are given separately. Values without a mark were called inactive.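 Rule for the calls: active = EC50 below 50 µM in the dose-response confirmation; inactive = the rest.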

A short description of this experiment: protection against thapsigargin-triggered cell killing – 384-well, CSM14.1, ATP luminescence, primary screen (AID 1222).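 Note: death triggered by thapsigargin at about 15 µM added after 2 h compound pretreatment; cell ATP read after overnight thapsigargin exposure of roughly 18 to 22 hours; reference of the scale not given here.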 The note with it: CSM14.1 thapsigargin-induced death rescue, at 20 µM, hits give high values.
For `O=C(Nc1nnc(-c2ccco2)o1)c1ccc2ccccc2c1`, the cellular ATP content (survival) is 11.1%.
Turning to `Cc1cc(NC(=O)CCC(=O)N(CC(=O)NC2CCCC2)c2ccccc2)no1`, the cellular ATP content (survival) is 0.5%.
Consider `O=c1cc(COn2nnc3ccc(C(F)(F)F)cc32)nc2sccn12`, for which the cellular ATP content (survival) was -1.8%.
As to `O=C(Nc1ccc2nc(-c3cccnc3)[nH]c2c1)C12CC3CC(CC(C3)C1)C2`, the cellular ATP content (survival) is -3.6%.
As for `c1ccc(-c2nccc(-c3ccc(-n4cnc5ccccc54)cc3)n2)cc1`, the cellular ATP content (survival) is -0.9%.
For the compound `Cc1ccc(/C(O)=C2\C(=O)C(=O)N(CCc3c[nH]c4ccccc34)C2c2cccnc2)cc1` (stereo not drawn), the cellular ATP content (survival) is 1.1%.
Take `CCN1C(=O)/C(=C/c2ccc(N3CCCC3)cc2)NC1=S`: the cellular ATP content (survival) is 0.3%.
On to `CCCN1C(=O)/C(=C/c2ccc(N3CCCC3)c(C)c2)NC1=S`, for which the cellular ATP content (survival) is -2%.
Take `O=C(COC(=O)CCNS(=O)(=O)c1ccc2c(c1)OCCO2)NC1CCCc2ccccc21` (stereo not drawn): the cellular ATP content (survival) was -0.1%.
For `CCc1nnc(NC(=O)CCC(=O)NC2CCCCC2)s1`, the cellular ATP content (survival) is -0.3%.
In the case of `CCCCNC(=O)Cc1ccc(Br)cc1`, the cellular ATP content (survival) was 0.7%.
As for `CC1CCC2C(=O)N(c3ccc(Cc4ccncc4)cc3)C(=O)C2C1` (stereo not drawn), the cellular ATP content (survival) was 0.4%.
`CC1(C(=O)NCCN2CCOCC2)C=CC2(CCCCC2)N1C(=O)c1ccccc1` (stereo not drawn): the cellular ATP content (survival) was -4.5%.
Consider `CC(=O)OCc1cc(-c2nn(C)c(=O)c3ccccc23)ccc1C`, for which the cellular ATP content (survival) was 1.5%.
As to `O=C(N/N=C/c1ccccc1OC(F)F)C1=COCCO1`, the cellular ATP content (survival) was 0.4%.
Next, `O=S1(=O)C=CC(Sc2nc3ccccc3[nH]2)C1` (stereo not drawn): 7.3%; `Cc1ccc(S(=O)(=O)N2CCN(C(C)CC(=O)O)CC2)cc1` (stereo not drawn): -0.8%.
On to `O=C(OCCCC(=O)N1CCOCC1)c1ccccc1`, for which the cellular ATP content (survival) was -1%.
The value for `COc1cc(CN(C(=S)NCC(=O)NC2CCCC2)C2CCCC2)cc(OC)c1OC` was 0.8%.
`CCOc1ccc(Nc2nc(Cc3nnc(SCC(=O)NC4CCCCC4)n3C)cs2)cc1`: the cellular ATP content (survival) was -0.1%.
Regarding `COc1ccc(C(=O)OCC(=O)N(C)C2CCS(=O)(=O)C2)cc1S(=O)(=O)N1CCCc2ccccc21` (stereo not drawn), the cellular ATP content (survival) is 1.7%.
Consider `COc1ccc2c(c1)N(C(=O)CSc1n[nH]c(C)n1)C(C)(C)C=C2C`, for which the cellular ATP content (survival) is 5.3%.
The value for `COc1ccc(/C=C/C(=O)OCC(=O)Nc2cc(C(F)(F)F)ccc2Cl)cc1` was -2.1%; that for `Cc1cc(C)c(C(=O)CN2C(=O)NC3(CCCCC3)C2=O)cc1C` was -0.6%.
For the compound `COc1ccc(S(=O)(=O)Oc2cccc(/C=N/N=C3/NC(=O)C(CC(=O)O)S3)c2)cc1` (stereo not drawn), the cellular ATP content (survival) is 7.5%.
On to `CCCN1CCC(NC(=O)Nc2cc(Cl)ccc2OC)CC1`, for which the cellular ATP content (survival) is 0.1%.
`CC(=O)N1CCN(c2ccc([N+](=O)[O-])c(NCc3cccnc3)c2)CC1`: the cellular ATP content (survival) was -0.8%.
Take `N#Cc1cc(-c2ccccc2)nc(Oc2ccc(Cl)cc2)n1`: the cellular ATP content (survival) is -1.2%.
As for `CCCn1nc2cc(C(=O)NCc3ccc(OC(F)(F)F)cc3)ccc2c1OCC`, the cellular ATP content (survival) is -1.1%.
As to `Cc1ccc(S(=O)(=O)c2nc(-c3ccccc3)oc2NCc2cccnc2)cc1`, the cellular ATP content (survival) was 3.8%.
The value for `Cc1ccc(Nc2nc(-c3ccc(S(=O)(=O)N4CCOCC4)cc3)cs2)cc1Cl` was -1.8%; that for `CC(C)(C)N/N=C/c1c(O)n(-c2ccc(Cl)cn2)c(=O)c2ccccc12` was -1.2%; that for `O=C(Nc1cccc(C2OCCCO2)c1)c1cccs1` was -3.3%.
`O=C(c1ccc2ccccc2c1)c1c[nH]cc1-c1ccccc1`: the cellular ATP content (survival) was 0.1%.
As to `Cc1ccccc1NC(=O)C12CC3CCC1(C)C3(C)CO2` (stereo not drawn), the cellular ATP content (survival) is 3.2%.
Regarding `CC12COC3(C(=O)Nc4ccccc4)CC1CCC32C` (stereo not drawn), the cellular ATP content (survival) was 0.2%.
In the case of `CN(C1CCCCC1)S(=O)(=O)c1ccc(NC(=O)CCC(=O)O)cc1`, the cellular ATP content (survival) is -1.8%.
Next, `O=C(N[C@@H](Cc1ccccc1)C(=O)O)c1cccnc1`: -0.2%.
For `O=[N+]([O-])c1ccc(Nc2nc(Cl)nc(NCCO)n2)cc1`, the cellular ATP content (survival) is -0.9%.
Next, `Cc1ccc(S(=O)(=O)N2CCN(C(=O)CSc3nnc(C)c(=O)[nH]3)CC2)cc1`: 0.3%; `O=C(NC(=S)N1CCN(c2ccccn2)CC1)c1ccco1`: -0.1%.
For the compound `COc1ccccc1NC(=O)C/C(C)=N/NC(=O)COc1c(Br)cc(Br)cc1OC`, the cellular ATP content (survival) is 2.1%.
The value for `CCC(=O)N1CCc2cc(S(=O)(=O)CCC(=O)Nc3ccc(CC)cc3)ccc21` was -3.3%; that for `O=c1[nH]c(CSc2nnc(-c3ccccc3)n2C2CCCCC2)nc2ccccc12` was 0.3%.
Next, `CC1C(c2ccccc2)=[N+]([O-])C2(CCCCC2)N1O` (stereo not drawn): -0.2%; `Cn1c(=O)c2c(nc(CN3CCN(Cc4ccccc4)CC3)n2CCN2CCOCC2)n(C)c1=O`: 2.6%; `CCOc1ccccc1-n1c(SCC(=O)Nc2nccs2)nnc1-c1ccoc1C`: 1.4%.
In the case of `O=c1[nH]c(CCC2CCCC2)nc2ccccc12`, the cellular ATP content (survival) is -3.1%.
